Measured values reported in the supplement of paper PMC11417369.
Whole data set: some 25,000 sequences, median “ln(normalized median fluorescence intensity)” near 9.3, cut for the highest 2% near 10. The full list was thinned out, with the highest values kept by preference.

test system: PF3D7_0420300 AP2 domain 1 (GST-tagged); test: gcPBM binding intensity (ln(normalized median fluorescence intensity)); higher = stronger DNA binding
In short: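 GST-tagged P. falciparum DNA-binding domains, expressed in E. coli (about 25 μg on average), were applied for 1 h to an Agilent 4 × 180k array of primer-extended double-stranded 36-bp intergenic genomic probes plus negative controls. The binding buffer was 1× PBS with 1% milk, 0.2 mg/ml BSA, 0.5% salmon testes DNA and 0.03% Triton X-100. Bound protein was detected with Alexa488 anti-GST antibody and scanned at 488 nm. Binding intensity is the highest Masliner-normalised natural-log median intensity across replicate spots of either probe orientation.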

Sequence | gcPBM binding intensity (ln)
CATACATACAGACACACACACATATTTATATTTATA [CACACA_site6172] | 9.94
GATAATTATGGACACACACACACACCCACAACTAAA [CACACA_site8824] | 10.3
AAAAAAAAAAAAAAAACACACACATACACCCAAAAA [CACACA_site7910] | 9.69
CACATACACATACACATACACACGCATAGAAACATA [CACACA_site2136] | 9.79
ATCATATGTATGCATACACACAAAAAGTTATTTATA [CACACA_site6325] | 9.37
AAAATAAAATAAAATACACACATACATACATACAAA [CACACA_site5366] | 9.95
ATATATTTTTTCTTAACACACATATATAAAATAAAA [CACACA_site3500] | 9.24
CATATACACGAACACACACACACACGCACAAAAAAA [CACACA_site6376] | 10.2
TATATATTATATATATGTACTTATTCATATATATAA [XGTACX_site3860] | 9.06
AAAAAAATAATAAAAAGTACAAAATGTAGAAAATGT [XGTACX_site5018] | 9.91
TATATTTTATATATGGTGCAACTTTTATTTAAATAA | 8.77
ATATCATTTTCCTGCACACATAAATTTATATAATAT [CACACA_site1048] | 9.76
AATCACCAAATATGTACACACCTTAACATGTTTATA [CACACA_site5180] | 9.64
AAATATAAACGGCACACACACAAAAAAAGAAAAAAA [CACACA_site649] | 10.2
TTAATACATTAAATATGTACTTATATATCTCAACTA [XGTACX_site3997] | 9.11
AGATAAAATATATACACACACATAAATACGTACAAA [CACACA_site1086] | 10.1
AAAAAAAAAAAAAACACACACACACCCACATATACA [CACACA_site2663] | 10.1
GGGAAAATAAATAAAGTGCAGATATTAAAAGTTGTA | 9.41
AAAAAATATAAAAAAACACACAAAAAAAAAAAAAAA [CACACA_site1382] | 9.4
ATAAAAAAAGGACACACACACATATATTTATTTATA [CACACA_site7438] | 10.1
AAAAAAAAAAAAAACACACACACACGCAAATACATA [CACACA_site6474] | 10.2
CACAGACACGGACACACACACATATATAATATATAT [CACACA_site4495] | 9.98
TAATAAATAAGACACACACACATATATATATATTAT [CACACA_site1389] | 10.2
AAAAAAAAAAAACACACACACACATACCCATACATA [CACACA_site5575] | 10.1
CACAGACACGGACACACACACACACCGATATATATA [CACACA_site4353] | 10.3
TAAATTAAAAGACACACACACAAAAAAAAAAAAAAA [CACACA_site7131] | 9.66
ATATATATATATAACACACGCAAAAAAATTAAATAA [CACACA_site1400] | 9.69
